This passage reports activation results from PubChem BioAssay AID1671463 (Sanford-Burnham Center for Chemical Genomics, 2021).

Among all 370,000 compounds or so, about 520 (0.14%) were called active. The sample as a whole holds a higher share of actives than the screen did. Unmarked numbers belong to inactive results. Rule as the data show it: active = activation above about 40%; inactive = the rest.

Chain of Atrial natriuretic peptide receptor 1 (Homo sapiens) (P16066 whole entry, looked up): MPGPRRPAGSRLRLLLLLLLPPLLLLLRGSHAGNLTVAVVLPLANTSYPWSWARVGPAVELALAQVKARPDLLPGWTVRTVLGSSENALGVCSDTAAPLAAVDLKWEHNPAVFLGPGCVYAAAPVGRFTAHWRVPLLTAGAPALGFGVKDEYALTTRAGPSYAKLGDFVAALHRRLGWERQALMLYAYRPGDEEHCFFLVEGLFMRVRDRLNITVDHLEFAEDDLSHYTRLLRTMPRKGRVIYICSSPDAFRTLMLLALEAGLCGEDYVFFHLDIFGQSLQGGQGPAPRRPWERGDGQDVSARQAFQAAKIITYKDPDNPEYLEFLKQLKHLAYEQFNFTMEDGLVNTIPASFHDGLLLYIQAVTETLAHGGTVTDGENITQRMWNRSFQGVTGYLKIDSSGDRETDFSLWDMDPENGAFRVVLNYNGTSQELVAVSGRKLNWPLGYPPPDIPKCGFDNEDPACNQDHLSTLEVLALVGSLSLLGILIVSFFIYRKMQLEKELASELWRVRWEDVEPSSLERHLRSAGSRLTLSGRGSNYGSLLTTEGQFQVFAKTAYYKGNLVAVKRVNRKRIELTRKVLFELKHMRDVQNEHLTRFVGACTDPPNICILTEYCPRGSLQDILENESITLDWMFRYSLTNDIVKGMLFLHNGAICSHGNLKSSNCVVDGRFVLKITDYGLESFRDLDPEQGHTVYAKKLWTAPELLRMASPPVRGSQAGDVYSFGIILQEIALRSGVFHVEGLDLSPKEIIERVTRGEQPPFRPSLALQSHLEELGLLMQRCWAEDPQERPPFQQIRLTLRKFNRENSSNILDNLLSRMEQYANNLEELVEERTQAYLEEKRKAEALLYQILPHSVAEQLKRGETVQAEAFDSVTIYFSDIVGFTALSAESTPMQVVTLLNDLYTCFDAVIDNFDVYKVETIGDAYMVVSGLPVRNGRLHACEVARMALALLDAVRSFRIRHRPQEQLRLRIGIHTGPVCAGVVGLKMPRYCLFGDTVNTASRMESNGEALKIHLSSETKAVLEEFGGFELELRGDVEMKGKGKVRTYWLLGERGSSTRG

This assay has as its target Atrial natriuretic peptide receptor 1 (Homo sapiens) (UniProt P16066). As to the kind of experiment: GC-A stimulated cGMP production enhancers – HEK293 GC-A cells, cGMP TR-FRET, EC30 ANP, primary screen (AID 1671463). To be noted: at 10 µM, hits give high values, 0% at EC30 ANP, 100% saturating ANP.
Take `Cc1ccc(C(c2nnnn2CS(=O)(=O)c2ccc(C)cc2)N2CCC(C)CC2)cc1` (stereo unspecified): the activation is -0.04%.
Take `COc1ccc(N(CCC#N)S(=O)(=O)c2ccc(Cl)cc2)cc1`: the activation was -7.67%.
Consider `COc1ccc(C2CC(c3cccc(OC)c3)=NN2c2ccc(S(N)(=O)=O)cc2)cc1` (stereo unspecified), for which the activation is 6.44%.
Regarding `O=C1C=CC(=O)N1c1ccc(N2CCCCC2)cc1`, the activation was 50.5% (active).
Consider `COCCCN1C(=O)C(=O)/C(=C(/O)c2ccc(S(=O)(=O)N3CCOCC3)cc2)C1c1ccc(F)cc1` (stereo unspecified), for which the activation was 1.53%.
For the compound `O=S(=O)(c1ccc(-c2ccccc2)cc1)N1CCCC1`, the activation was 0.74%.
For the compound `CCOC(=O)CNc1nc(Cl)nc(Nc2ccccc2)n1`, the activation was -0.38%.
In the case of `Cc1cccc(Cn2c(N3CCN(c4ccccc4)CC3)nc3c2c(=O)n(C)c(=O)n3C)c1`, the activation was -29%.
For `COc1cc(F)c(C2=CC(=O)CC(C)(C)C2)cc1F`, the activation was 0.01%.
In the case of `C=CCOc1ccc(/C=N/NC(=O)C(C)Sc2ccccn2)cc1OCC` (stereo unspecified), the activation is 1.12%.
In the case of `Cc1nc(-c2nnc(SCC(=O)Nc3cc(C(F)(F)F)cc(C(F)(F)F)c3)n2C)cs1` it was 1.31%; in that of `Cc1nn(Cc2ccccc2)c(C)c1C(=O)N1CCN(CC(=O)Nc2ccccc2Cl)CC1`, 4.37%.
Under `CCOc1cc(/C=N/O)ccc1OCc1ccccc1F` stands -0.44%; under `COc1ccc(C2OC(=O)CC2C(=O)NC(C)C)cc1` (stereo unspecified), -0.27%.
Consider `O=C1CN(C(=O)c2ccccc2F)C(c2ccc(F)cc2)c2cc(F)ccc2N1` (stereo unspecified), for which the activation was -11%.
Turning to `COc1ccc(C2CC(c3ccccc3)=NN2C(=O)c2ccc(Cl)c([N+](=O)[O-])c2)cc1` (stereo unspecified), the activation is 69.5% (active).
Regarding `CCOC(=O)N1CCN(C(=O)CSc2nnc(-c3c[nH]c4ccccc34)n2CCOC)CC1`, the activation was -1.3%.
Regarding `CC(NC(=O)CCCC1CCCCC1)c1ccc(S(N)(=O)=O)cc1` (stereo unspecified), the activation was -4.53%.
With `CCC(=O)Nc1ccc(Nc2nc(Cl)nc(Nc3ccc(NC(=O)CC)cc3)n2)cc1`, the activation is 41.8% (active).
Consider `CCCc1nn(C)c2c(=O)[nH]c(-c3cc(S(N)(=O)=O)ccc3OCC)nc12`, for which the activation was 53.2% (active).
As to `CC(=O)Oc1c(C(=O)c2nnc(C)o2)c(=O)n(Cc2ccccc2)c2ccccc12`, the activation is -0.69%.
Under `O=C(NCCc1ccco1)c1nn(Cc2ccccc2)c(=O)c2ccccc12` stands 41.3% (active); under `O=C(Nc1cc(S(=O)(=O)N2CCOCC2)ccc1OCC(F)(F)F)c1ccc(N2CCCC2=O)cc1`, -0.92%; under `O=C1CCCCC1Sc1ccc(Cl)cc1[N+](=O)[O-]` (stereo unspecified), -7.33%.
Turning to `Cc1ccccc1CN(c1ccc(C(=O)NCC2CCCO2)cc1)S(C)(=O)=O` (stereo unspecified), the activation was 2.8%.
`O=C(Nc1cccc(Br)c1)C1CC(=O)N(C2CCCC2)C1` (stereo unspecified): the activation is 0.08%.
Under `O=C(NCCc1ccccc1)c1c[nH]c2ccc(F)cc2c1=O` stands 1.93%.
Consider `COCc1c(C(=O)OCc2c(C)noc2C)oc2ccccc12`, for which the activation is 2.41%.
Regarding `CN(C)CCn1c2c(c(SCC(=O)NCc3ccccc3)nc1=O)CCC2`, the activation was 3.93%.
As to `CCc1ccc(Oc2coc3cc(OC(=O)c4cc5ccccc5oc4=O)ccc3c2=O)cc1`, the activation was -3.3%.
On to `CCOc1ccc(Oc2c(Cl)cnn(-c3ccc(C)cc3)c2=O)cc1`, for which the activation is 4.6%.
Under `Cc1ccccc1CN1CCCCC(NC(=O)c2cccc(C#N)c2)C1=O` (stereo unspecified) stands 1.67%.
For `O=C(O)C1CCCN1S(=O)(=O)c1ccc(Br)cc1` (stereo unspecified), the activation is 3.81%.
For the compound `O=C(CN1C2CCC1CC(NC(=O)C1CC1)C2)NCc1ccccc1` (stereo unspecified), the activation is 0.13%.
On to `CC(C)c1cc(C(N)=O)c(NC(=O)c2cccc(COc3ccc(Br)cc3)c2)s1`, for which the activation was -1.61%.
Regarding `CC(=O)OCCN1CCCC12CCC(c1ccccc1)CC2` (stereo unspecified), the activation was 4.33%.
In the case of `CC1(c2ccc3ccccc3c2)NC(=O)N(CC(N)=O)C1=O` (stereo unspecified) it was 3.94%; in that of `Nc1ccc(N=Nc2ccccc2Cl)c(N)n1`, 38.8%.
`COc1ccc(C#CCNCc2ccc(OC)cc2OC)cc1`: the activation is -0.15%.
In the case of `O=C(Oc1ccc2c(c1)CCC2)N1CCOCC1` it was 4.74%.
`CCNC(=O)N1CCN(S(=O)(=O)c2ccc3c(c2)OCCCO3)CC1`: the activation was -0.67%.
